Assay outcomes from PubChem BioAssay.
Rows were chosen to be rich in hits. Some 1.6% of all compounds tested hit in one or more screens of this group.
KCNQ2 pot = potentiators of rat KCNQ2 potassium channel | CHO-K1 KCNQ2, FluxOR thallium flux fluorescence; stronger effect = higher value | B-score at 10 µM | 310,000 tested, 0.54% active | AID 2239;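 active = fluorescence ratio B-score at least 3 SD of library B-scores, with initial fluorescence B-score within 3 of them, cut at about 5.3 in these data; same plate scores as AID 2156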;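 note: B-score of peak minus minimum over baseline fluorescence ratio after K+ and Tl+ stimulus; positive B-score means potentiation of KCNQ2 with more thallium influx and brighter signal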
Target sequence (O88943 whole entry, looked up): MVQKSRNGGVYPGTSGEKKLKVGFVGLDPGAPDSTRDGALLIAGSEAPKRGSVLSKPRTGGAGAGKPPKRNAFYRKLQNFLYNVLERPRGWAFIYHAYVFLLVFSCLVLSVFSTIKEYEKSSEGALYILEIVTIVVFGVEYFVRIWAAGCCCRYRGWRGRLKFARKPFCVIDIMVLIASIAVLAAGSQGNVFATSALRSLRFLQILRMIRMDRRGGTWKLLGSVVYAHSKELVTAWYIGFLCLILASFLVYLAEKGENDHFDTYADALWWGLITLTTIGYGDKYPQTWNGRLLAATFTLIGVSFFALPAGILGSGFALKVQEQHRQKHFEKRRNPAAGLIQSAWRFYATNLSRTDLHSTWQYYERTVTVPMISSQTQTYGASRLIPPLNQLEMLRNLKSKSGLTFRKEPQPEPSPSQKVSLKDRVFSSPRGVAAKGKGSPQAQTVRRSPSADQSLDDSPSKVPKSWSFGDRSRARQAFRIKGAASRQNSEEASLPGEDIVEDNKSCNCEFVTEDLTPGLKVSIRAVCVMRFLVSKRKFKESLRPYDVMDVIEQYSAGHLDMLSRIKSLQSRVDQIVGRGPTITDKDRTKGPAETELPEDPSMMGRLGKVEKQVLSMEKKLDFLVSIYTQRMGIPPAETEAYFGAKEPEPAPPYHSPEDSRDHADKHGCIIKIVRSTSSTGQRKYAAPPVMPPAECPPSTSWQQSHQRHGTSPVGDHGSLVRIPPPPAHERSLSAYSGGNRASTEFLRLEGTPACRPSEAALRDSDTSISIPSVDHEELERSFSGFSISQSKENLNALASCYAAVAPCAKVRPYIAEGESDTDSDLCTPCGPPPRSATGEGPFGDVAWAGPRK
KCNQ2 block = inhibitors of rat KCNQ2 potassium channel; CHO-K1 KCNQ2, FluxOR thallium flux, 20 min; stronger effect = lower value; AID 2156; B-score at 10 µM; 310,000 tested, 1.1% active;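 active = fluorescence ratio B-score at most minus 3 library SDs, with starting brightness B-score within 2 library SDs, cut at about -5.5 in these data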
* hit, by the source's call; i = inactive; · = no result given.

SMILES | KCNQ2 pot | KCNQ2 block
O=S(=O)(c1ccc(Cl)s1)N1CCN(CCc2ccccc2)CC1 | 0.56 | i
CC(C)[C@H]1CN=C2N(CCNC(=O)CCC3CCCCC3)[C@H](Cc3ccc(O)cc3)CN21 | · | i
C[C@]1(C(=O)NCc2cc(F)cc(C(F)(F)F)c2)C=C[C@@H](Cc2ccccc2)N1C(=O)c1ccccc1 | -7.2 | -7.2*
COC(=O)CSc1nnc(CNc2ccc(Cl)cc2)n1Cc1ccccc1 | · | i
COCCCN1CCN(C2Cc3ccccc3Sc3ccc(Cl)cc32)CC1 (stereo unspecified) | · | i
O=[N+]([O-])c1cc(C(F)(F)F)ccc1N1CCN(S(=O)(=O)c2ccc3c(c2)CCCC3)CC1 | 0.51 | i
CC(NC(=O)OC(C)(C)C)C(=O)NC(CCC(=O)OCc1ccccc1)C(N)=O (stereo unspecified) | · | i
CSCC(C)N1CCC(n2nccc2NC(=O)CCCc2ccccc2)CC1 (stereo unspecified) | · | i
Cc1cc(C)nc(/N=C(\NC(=O)C(C)(C)C)Nc2ccccc2)n1 | 1.3 | i
CC1=C(C)CC(C(=O)NCc2ccccc2F)C(C(=O)O)C1 (stereo unspecified) | · | i
CC1C2NC(=O)N(Cc3ccccc3)C1(C)Oc1ccccc12 (stereo unspecified) | · | i
CN1CCN(/N=C/c2ccc(-c3ccccc3)cc2)CC1 | · | i
COc1cccc(C2CC(c3ccccc3Cl)n3nc(N)nc3N2)c1 (stereo unspecified) | 0.74 | i
Cc1ccc(S(=O)(=O)N2CCCC2C(=O)Nc2nc3ccccc3s2)cc1 (stereo unspecified) | · | i
CC1(C2CC(C(F)(F)F)n3nc(C(=O)O)cc3N2)CC1 (stereo unspecified) | 0.07 | i
Cc1ccccc1NS(=O)(=O)c1cc(C(=O)NCc2ccncc2)ccc1Cl | · | i
COc1ccccc1CNn1c(-c2cccc(C)c2)nc2ccccc2c1=O | -7.6 | -7.6*
CCN(CC)C(=O)c1cc2c(=O)oc3ccccc3c2s1 | -6.9 | -6.9*
CCN(CC)C(=O)c1sc2nc(-c3cccs3)cc(-c3ccc(Cl)cc3)c2c1N | -6.9 | -6.9*
O=C(CO/N=C/c1ccccc1Cl)N1CCCc2ccccc21 | -6.1 | -6.1*
O=C(COc1ccc(Cl)cc1)NCc1nnc(SCC(=O)Nc2ccccc2F)o1 | 0.86 | i
COC(=O)C1=C(C)N(Cc2ccccc2)C(=O)/C1=C\c1ccco1 | -5.7 | -5.7*
CCOC(=O)c1c(NC(=O)COC(=O)C2CC2C)sc(C)c1C (stereo unspecified) | · | i
CC1CCCCN1C(=O)c1cc2ccccc2cc1O (stereo unspecified) | 0.21 | i
CCN(CC)C(=O)CSc1nc2c(sc(=S)n2-c2ccc(C)cc2C)c(=O)[nH]1 | · | i
SMILES | KCNQ2 pot | KCNQ2 block
O=C(CC1SC(=Nc2ccccc2)N(CCc2c[nH]c3ccccc23)C1=O)Nc1ccccc1F (stereo unspecified) | -6.7 | -6.7*
CC1CCCCN1C(=O)COC(=O)c1ccc(=O)n(Cc2ccccc2)n1 (stereo unspecified) | 0.01 | i
CC1CC(C)CN(C(=O)c2cc(-c3ccccn3)nc3ccccc23)C1 (stereo unspecified) | · | i
O=C(NCCc1ccccc1)c1ccc(-c2ccc(F)cc2)o1 | -5.8 | -5.8*
CCc1nc(N2CCC(C)CC2)c2oc3ccccc3c2n1 | -5.9 | -5.9*
CC(=O)N1CC(C)Sc2ccc(S(=O)(=O)NCCc3cccc(C)c3)cc21 (stereo unspecified) | 0.52 | i
COc1ccc(OC)c(NC(=O)NNC(=O)COc2ccc(-c3ccccc3)cc2)c1 | · | i
CC(/C=N/NC(=O)c1ccccc1F)c1ccccc1 (stereo unspecified) | 0.73 | i
Cc1ccc(SCc2cn3cc(Cl)ccc3n2)cc1 | · | i
Cc1cccc2c(C(=O)O)cc(-c3cccnc3)nc12 | 0.01 | i
Cc1ccc(C(=O)c2cc([N+](=O)[O-])ccc2N2CCCCC2)cc1C | · | i
Cc1ccc(CNC(=O)Cc2ccc(Br)cc2)cc1 | · | i
O=C(Cn1nnc2c(cnn2-c2ccccc2)c1=O)NCc1cccs1 | · | i
COc1ccccc1CNCc1ccc(C)cc1 | · | i
Cc1ccccc1OCc1nc2ccccc2[nH]1 | -6.6 | -6.6*
Cc1cccc(NC(=S)NCC(C)CSc2ccc(Cl)cc2)c1 (stereo unspecified) | 2 | i
O=C(/C=C/c1cccc(Br)c1)N1CCN(c2ccccn2)CC1 | -7.6 | -7.6*
Cc1ccccc1OC1C(=O)N(Cc2ccc3c(c2)OCO3)C1c1sccc1C (stereo unspecified) | -6 | -6*
CCOC(=O)C1(Cc2ccccc2)CCCN(C(=O)c2ccc(-n3ccnc3)cc2)C1 (stereo unspecified) | 0.01 | i
Cc1ccc(NC(=O)CSc2nnc(CSc3nc(C)cc(C)n3)n2Cc2ccco2)c(C)c1 | -6.7 | -6.7*
COC(=O)Cn1ncc(N2CC(C)OC(C)C2)c(Cl)c1=O (stereo unspecified) | 0.69 | i
COc1ccc2ccccc2c1C1CC(=O)N2CN(C)CSC2=C1C#N (stereo unspecified) | -6.9 | -6.9*
COc1ccccc1CCn1cnc2c3cc(C)ccc3n(C)c2c1=O | -7.4 | -7.4*
OC(CSc1ccc(F)cc1)CN1CCN(c2ccccc2)CC1 (stereo unspecified) | · | i
CN(C)c1nnnn1Cc1ccccc1 | · | i
SMILES | KCNQ2 pot | KCNQ2 block
c1ccc(-c2nc3ccccc3[nH]2)nc1 | · | i
CCN(CC)CCSc1nnc2c3ccccc3n(CCc3ccccc3)c2n1 | · | i
CCOC(=O)CNc1c(-c2ccc(O)cc2)nc2ccc(Cl)cn12 | -5.7 | -5.7*
COc1ccc(OC)c(NC(=O)NCCc2cccc(Cl)c2)c1 | 0.74 | i
O=c1c2ccccc2nc(SCc2cc(F)cc3c2OCOC3)n1Cc1ccco1 | -8 | -8*
CC1CCc2c(sc3nn[nH]c(=O)c23)C1 (stereo unspecified) | 0.14 | i
O=C(Oc1ccccc1)c1cccc2cccc(C(=O)Oc3ccccc3)c12 | -5.8 | -5.8*
S=C(NCCCn1ccnc1)Nc1cccc(Cl)c1 | · | i
O=C(Nc1ccc2c(c1)CCC2)c1cccc(F)c1 | 7.3* | i
CCN(CC)CCNC(=O)c1c(C)n(-c2ccccc2)c2cc(Br)c(OC)cc12 | -5.8 | -5.8*
COc1ccccc1NC(=O)OC(C)c1ccc(Cl)cc1 (stereo unspecified) | -5.8 | -5.8*
COc1ccc(N2CCN(C(c3ccc4ncccc4c3)c3nnnn3C(C)C)CC2)cc1 (stereo unspecified) | · | i
Cc1c(Cl)ccc2c(C(=O)Nc3cc(C(C)(C)C)on3)cc(-c3ccccn3)nc12 | -5.9 | -5.9*
C/C(=N/NC(=O)c1ccc(C)nc1)c1ccc2c(c1)CCCC2 | · | i
Oc1c(/C=C/C=C/C=Nc2ccccc2)sc(=S)n1Cc1ccccc1 | · | i
O=C(Nc1ccccc1C(=O)O)/C(=C/c1ccc([N+](=O)[O-])cc1)NC(=O)c1ccc(Br)o1 | 1.2 | i
CCOc1ccccc1-c1ccc(C(=O)NCc2ccccc2)o1 | -5.8 | -5.8*
CC(/C=C/C(=O)c1ccc(C)cc1)=C\c1ccccc1 | · | i
O=C1C(=O)N(C/C=C/c2ccccc2)c2ccccc21 | · | i
